Screening data (PubChem BioAssay)
Sampled rows, rich in hits. Any-hit rate of the full collection: about 1.5%.
FBPA coupling cs: inhibits coupling enzyme system, counter-screen for aldolase hits | 290,000 tested, 0.67% active | activity change, negative = inhibition, % at 58.2 µM, hits read low | coupling enzyme system counterscreen, AmpLite Red fluorescence; in the data active means activity change below about -30%
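Counterscreen lacking aldolase: glyceraldehyde-3-phosphate coupling-enzyme reagent preincubated 10 min at RT with compound (at 57.5 uM final), then substrate/coupling system with AmpLite Red added; fluorescence read at 525/598 nm after 20 min RT.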
Giardia kill: Giardia lamblia killing; Giardia lamblia trophozoite viability; activity change, % at 7.66 µM, hits read low; 340,000 tested, 0.15% active; AID 540267; in the data active means activity change below about -80%; inconclusive means between about -30% and that limit;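 further: parasites exposed to compound for two days anaerobically before the ATP read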
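Compounds were tested on trophozoites seeded at 100 cells/well and held 48 hrs at 37 deg C anaerobically. An ATP-based luminescent kit measured the remaining live cells.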
PI4K2A block: PI4K2A (human) kinase inhibition; Q9BTU6; purified PI4K2A, ADP-Glo luminescence, 1 h; hits give low values; activity change, negative = inhibition, % at 76.9 µM; 420,000 tested, 0.13% active; AID 1346378; in the data active means activity change below about -50%; inconclusive means mostly about -30% to -49%
Target sequence (Q9BTU6 whole entry, looked up): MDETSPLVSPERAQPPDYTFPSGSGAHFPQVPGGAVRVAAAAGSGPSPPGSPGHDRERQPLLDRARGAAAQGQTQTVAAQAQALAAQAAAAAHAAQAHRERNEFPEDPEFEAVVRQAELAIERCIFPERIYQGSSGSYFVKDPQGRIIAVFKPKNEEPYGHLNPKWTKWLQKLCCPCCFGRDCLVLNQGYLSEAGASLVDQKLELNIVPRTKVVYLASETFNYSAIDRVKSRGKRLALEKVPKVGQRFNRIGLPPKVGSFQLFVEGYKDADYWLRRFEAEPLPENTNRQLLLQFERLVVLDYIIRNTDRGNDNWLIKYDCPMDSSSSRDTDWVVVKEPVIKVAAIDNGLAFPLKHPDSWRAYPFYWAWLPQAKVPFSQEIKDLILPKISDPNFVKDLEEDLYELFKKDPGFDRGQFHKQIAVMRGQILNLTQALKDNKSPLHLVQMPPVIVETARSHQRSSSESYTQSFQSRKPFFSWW
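In this quantitative HTS, ADP production by PI4K2A was quantified luminescently after 1 h at ambient temperature; 100 microM adenosine served as plate-quality control.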
GALK inh: inhibitors of human galactokinase. Potency, µM (highest dose often 57.5 µM), most hits filed as inhibitors. Purified GALK, Kinase-Glo residual ATP luminescence. 270,000 tested, 0.007% active
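GALK at 5 nM final was combined with compound, 35 uM ATP and 100 uM galactose in HEPES pH8.0 with MgCl2 and DTT. The reaction ran one hour at room temperature before luminescent ATP detection.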
TrxR1 substrate: substrates of rat thioredoxin reductase 1; O89049; purified TrxR1 substrate turnover, NADPH consumption readout; Potency, µM (series often up to 114 µM); 390,000 tested, 0.01% active; AID 588456; further: nearly all actives have a fitted effect of over 50% in size
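Rat TrxR1, dispensed at 90 nM, was prereduced with 400 uM NADPH (final) for 5 min at ~22 deg C, then incubated with compound 15 min before 400 uM selenite. A first-read NADPH fluorescence drop versus no-compound background flagged substrates.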
rTrxR1 inhibitor: inhibitors of rat thioredoxin reductase 1; O89049; recombinant rTrxR1, NADPH fluorescence consumption, selenite substrate; Potency, µM (top dose mostly 114 µM), most hits filed as inhibitors; 390,000 tested, 1% active; AID 588453; further: nearly all actives have a fitted effect of over 65% in size
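Rat TrxR1 (90 nM in the dispensed reagent) was pre-reduced with 400 uM NADPH for 5 min at room temperature, then incubated with compound for 15 min. After 400 uM selenite was added, NADPH fluorescence (Ex 340/Em 450 nm) was followed for 8 min.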
Each line names hits and unclear results; the compound was inactive in the other large screens. Unless noted, the call rests on the fitted dose curve; in most records, active means well fitted curve in the direction sought with a large enough effect; inconclusive means small, poorly fitted or top-dose-only effect, or another doubt; inactive means no such curve, though single readings can be large; an effect the other way counts as inactive or inconclusive.

CCc1ccccc1Nc1cc(C(=O)NC(C)c2ccccc2)c2ccccc2n1 (centres undefined)	none (no result: FBPA coupling cs, Giardia kill, GALK inh)
CC(=O)NCCCC(=O)NNC1CC(=O)N(c2cccc(Cl)c2)C1=O (centres undefined)	rTrxR1 inhibitor 14µM
O=S(=O)(c1ccccc1)N1CCN=C1SCc1ccc(Cl)c(Cl)c1	none
O=C(Nc1c(Cl)ccc2nsnc12)c1ccc([N+](=O)[O-])o1	Giardia kill -87, rTrxR1 inhibitor inconclusive
CCN(CC)c1ccc(S(=O)(=O)N2CCOCC2)cc1NC(=O)COC(=O)/C=C/c1ccc(C)o1	rTrxR1 inhibitor 70.8µM (no result: FBPA coupling cs, GALK inh)
CC(C)(C)OC(=O)NCCC(=O)Oc1ccc2ccc(=O)oc2c1	rTrxR1 inhibitor 50.1µM
Fc1ccccc1CN1CCN(c2ncccn2)CC1	none
Cc1nc(CNC(=O)CC2C(=O)NCCN2Cc2ccoc2)nc2c1CCCC2 (centres undefined)	rTrxR1 inhibitor 50µM
O=C(Nc1nc2ccccc2s1)c1ccc([N+](=O)[O-])o1	Giardia kill -100
O=C(Nc1cccc(S(=O)(=O)N2CCCCC2)c1)c1ccc([N+](=O)[O-])o1	Giardia kill -96.1
COC(=O)C1CCN(C2=C(NS(=O)(=O)c3ccc(Cl)cc3)C(=O)c3ccccc3C2=O)CC1	none
CC(C)c1nnc(NC(=O)c2nc(S(=O)(=O)Cc3ccccc3)ncc2Cl)s1	rTrxR1 inhibitor 50µM (no result: FBPA coupling cs)
CCCNC[C@H](O)COc1ccccc1C(=O)CCc1ccccc1	rTrxR1 inhibitor inconclusive (no result: Giardia kill, PI4K2A block, GALK inh, TrxR1 substrate)
CC(=O)Nc1ccc(N2CCCCC2)cc1	none
Cc1ccc(NC2=C(Cl)C(=O)c3ccccc3C2=O)cc1	rTrxR1 inhibitor 3.5µM
O=C(c1cccnc1Cl)N1CCC(Oc2cccnc2)CC1	none (no result: FBPA coupling cs, Giardia kill, GALK inh, TrxR1 substrate, rTrxR1 inhibitor)
CCOc1cccc(C(=O)NC(=S)Nc2ccc(N3CCN(CC)CC3)cc2)c1	none
O=C(COc1ccc2ccc(=O)oc2c1)OCc1ccccc1	none
COc1ccc(N2CCN(C(=O)c3nc(-c4ccc(Cl)cc4)n4c3CCCCC4)CC2)cc1	none (no result: FBPA coupling cs, Giardia kill, GALK inh)
Cc1ccc(C)c(Cn2c3ccccc3c3cnn(CC(=O)NC4CCC(C)CC4)c(=O)c32)c1 (centres undefined)	none (no result: FBPA coupling cs, Giardia kill, GALK inh)
Cc1nn(-c2ccccc2)c2c1C1(C(=O)N(C(C)C)c3ccccc31)C(C#N)=C(N)O2 (centres undefined)	FBPA coupling cs -55
Nc1c(Br)c(=O)[nH]c(=O)n1-c1ccc(F)cc1	rTrxR1 inhibitor 40µM (no result: GALK inh)
O=[N+]([O-])c1ccccc1C1Nc2cccc3cccc(c23)N1	Giardia kill inconclusive, rTrxR1 inhibitor 79µM
COc1ccc(C=C2CCc3ccccc3C2=O)cc1	PI4K2A block -82.7 (no result: FBPA coupling cs, Giardia kill, GALK inh, TrxR1 substrate, rTrxR1 inhibitor)
CC(C)COC(=O)NCC12C=CC(O1)C1C(=O)N(c3ccc(Cl)cc3)C(=O)C12 (centres undefined)	rTrxR1 inhibitor 14.1µM
CCCS(=O)(=O)c1c(S(=O)(=O)CCC)c2c(N)cccn2c1C(=O)c1ccc(F)cc1	FBPA coupling cs -38
COc1ccccc1C1CC(=O)Oc2cc3c(cc21)OCO3 (centres undefined)	none (no result: Giardia kill, PI4K2A block, GALK inh, TrxR1 substrate, rTrxR1 inhibitor)
CCn1c(=N)c(C(=O)NCC2CCCO2)cc2c(=O)n3cc(C)ccc3nc21 (centres undefined)	none (no result: FBPA coupling cs, Giardia kill, GALK inh)
CC(C)C1=CC(=Nc2ccc(S(N)(=O)=O)cc2)C=C(C(C)C)C1=O	FBPA coupling cs -43.1
COc1ccc(NCc2nnc(SCC(=O)N3CCCc4ccccc43)n2C)cc1	FBPA coupling cs -38
COc1ccc(NC(=O)CC2C(=O)N(c3ccc(C)cc3)C(=O)N2CCc2ccccc2)cc1 (centres undefined)	none (no result: FBPA coupling cs, Giardia kill, GALK inh)
CN(C(=S)Nc1ccc(Oc2ccccc2)cc1)c1ccc(O)cc1	FBPA coupling cs -50.0, PI4K2A block inconclusive, rTrxR1 inhibitor inconclusive
COc1ccc2nc(NC(=O)c3ccccc3[N+](=O)[O-])sc2c1	none
O=C(Nc1ccccc1N1CCOCC1)c1ccc([N+](=O)[O-])o1	Giardia kill -91.8, rTrxR1 inhibitor inconclusive (no result: FBPA coupling cs)
CN(C)c1oc(-c2ccccc2[N+](=O)[O-])nc1C#N	FBPA coupling cs -30.2, rTrxR1 inhibitor inconclusive
COc1ccc(CN(Cc2ccccc2)C(=O)c2ccno2)cc1COc1ccc(NC(C)=O)cc1	none (no result: FBPA coupling cs, PI4K2A block, GALK inh)
